High-throughput results: PubChem BioAssay, The Scripps Research Institute Molecular Screening Center
LYPLA2 inh = blocks human lysophospholipase 2, a PME1 counter-screen. O95372. AID 2177. recombinant LYPLA2, FP-Rh probe fluorescence polarization. 320,000 compounds, 0.38% hits. inhibition, % at 5.9 µM;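 active = inhibition above the screen-wide mean plus 3 SD, limit set per campaign, cut at about 26% in these data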;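 note: 0% = LYPLA2 with DMSO and 100% = wells lacking LYPLA2 enzyme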
LYPLA1 inh = counter-screen for PME1 inhibitors: inhibitors of human LYPLA1. AID 2174. recombinant LYPLA1, FP-Rh probe fluorescence polarization. 320,000 compounds, 0.16% hits. inhibition, % at 5.9 µM;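 active = inhibition above the mean of all tested compounds plus 3 SD, set per campaign, cut at about 14% in these data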;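 note: inhibitors block serine hydrolase probe labeling of LYPLA1 so polarization falls; 0% = enzyme with DMSO and 100% = wells lacking LYPLA1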
Target sequence (O75608 whole entry, looked up): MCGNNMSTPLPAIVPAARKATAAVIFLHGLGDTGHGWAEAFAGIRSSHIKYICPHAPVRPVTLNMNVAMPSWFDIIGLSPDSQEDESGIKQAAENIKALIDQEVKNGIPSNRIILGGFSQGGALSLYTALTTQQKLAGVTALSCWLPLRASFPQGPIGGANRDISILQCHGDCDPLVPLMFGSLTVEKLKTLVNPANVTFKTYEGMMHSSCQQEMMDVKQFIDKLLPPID
PME-1 inh = blocks human protein phosphatase methylesterase 1; Q9Y570; recombinant PME-1, FP-Rh probe fluorescence polarization; inhibition, % at 5.9 µM; 320,000 compounds, 0.53% hits; AID 2130;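 active = inhibition above the campaign mean of all compounds plus 3 SD, cut at about 26% in these data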;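 note: competitive labeling of PME-1 active site by serine hydrolase directed probe; 0% = PME-1 with DMSO and 100% = wells lacking PME-1 enzyme; inhibitors block probe labeling so polarization falls and inhibition rises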
Target sequence (Q9Y570 whole entry, looked up): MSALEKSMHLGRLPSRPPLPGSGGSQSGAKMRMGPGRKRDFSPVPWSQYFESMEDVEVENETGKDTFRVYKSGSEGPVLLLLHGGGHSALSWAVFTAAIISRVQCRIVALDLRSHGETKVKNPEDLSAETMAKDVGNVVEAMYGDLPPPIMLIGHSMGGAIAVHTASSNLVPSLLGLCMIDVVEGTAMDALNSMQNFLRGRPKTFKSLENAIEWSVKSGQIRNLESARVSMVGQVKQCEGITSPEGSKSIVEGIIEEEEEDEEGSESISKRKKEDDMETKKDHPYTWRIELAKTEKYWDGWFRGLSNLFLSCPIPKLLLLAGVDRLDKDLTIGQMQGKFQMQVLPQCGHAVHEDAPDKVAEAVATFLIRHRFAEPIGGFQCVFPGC
GSTO1 counter = blocks human GSTO1 in RBBP9 counter-screen. P78417. recombinant GSTO1, activity-based probe fluorescence polarization. inhibition, % at 5.96 µM. 300,000 compounds, 1.1% hits. AID 1974;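 active = inhibition above the campaign mean inhibition plus 3 SD, cut at about 35% in these data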;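 note: 0% = GSTO1-1 with DMSO and 100% = wells lacking GSTO1-1 enzyme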
Fam108B inh = Fam108B inhibition, counter-screen for RBBP9 inhibitors; recombinant Fam108B, FP-Rh probe fluorescence polarization; inhibition, % at 9.51 µM; 300,000 compounds, 0.33% hits; AID 1947;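 active = inhibition above the screen mean inhibition plus 3 SD, computed separately per campaign, cut at about 18% in these data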;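 note: inhibitors lower polarization as less probe binds the enzyme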
PAD4 inh = PAD4 (human) enzyme inhibition; 330,000 compounds, 0.41% hits; recombinant PAD4, RCA probe fluorescence polarization; Q9UM07; inhibition, % at 6.36 µM;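 active = percent inhibition above a cutoff equal to the mean of all tested compounds plus 3 SD, cut at about 15% in these data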;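 note: 0% = PAD4 with RCA probe and DMSO and 100% = probe without PAD4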
Fam108b inh conf = Fam108b (mouse) hydrolase inhibition, confirmation assay; inhibition, % at 9.51 µM; shares compounds with Fam108B inh; AID 1978; 930 compounds, 44% hits; recombinant Fam108b, FP-Rh probe fluorescence polarization;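 active = inhibition above a limit from the primary screen, the mean over all compounds plus 3 SD, cut at about 19% in these data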;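 note: 0% = median of active Fam108b wells and 100% = catalytically dead S170A mutant; inhibitors free the probe so polarization falls as inhibition rises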
Fam108b inh = inhibits mouse Fam108b in gel-based ABPP. shares compounds with Fam108B inh. recombinant Fam108b, fluorophosphonate probe. inhibition, % at 20 µM. 260 compounds, 44% hits. AID 588649; in the data active = inhibition above about 40%
GSTO1 inh conf = confirmation of human GSTO1 inhibitors | shares compounds with GSTO1 counter | AID 2176 | 2,400 compounds, 54% hits | inhibition, % at 5.96 µM | recombinant GSTO1, probe fluorescence polarization;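 active = inhibition above the primary screen's cutoff, its mean inhibition plus 3 SD, cut at about 35% in these data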;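 note: loss of polarization as inhibitors block binding of rhodamine sulfonate ester activity probe; 0% = GSTO1 with DMSO and 100% = wells lacking GSTO1 enzyme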
* = called active by the depositor; x = no result given. Most compounds without a hit are left out; they make up all but 1.7% or so of the library.

SMILES	LYPLA2 inh	LYPLA1 inh	PME-1 inh	GSTO1 counter	Fam108B inh	PAD4 inh	Fam108b inh conf	GSTO1 inh conf	others
Cc1cc(N/N=C/c2ccccc2O)c2ccccc2n1	2	-4	6	-4	9	-2	x	x
O=C1CN(C(=O)COC(=O)CNC(=O)c2ccc(Cl)cc2)c2ccccc2N1	1	0	-4	8	-2	-1	x	x
O=C(Nc1ccc2oc(-c3ccncc3)nc2c1)c1ccc2c(c1)OCO2	12	6	7	14	-4	-3	x	x
Cc1ccc(S(=O)(=O)NCC(=O)OCC(=O)NC2CCCCC2)cc1	x	x	x	x	x	-6	x	x
CCOC(=O)c1ccc2c(c1)C1C=CCC1C(C(=O)O)N2 (centres undefined)	4	-8	-24	52*	56*	-1	33*	39*	Fam108b inh=0
O=[N+]([O-])c1ccc(-c2nc(-c3cccs3)c(-c3cccs3)[nH]2)cc1	-8	-22	42*	-20	24*	-19	20*	x
Cc1cccc[n+]1C1C(c2ccc([N+](=O)[O-])cc2)C(C#N)=C(C(=C=[N-])C#N)NC1(O)C1CC1 (centres undefined)	12	9	10	40*	13	9	x	48*
O=C(O)c1ccccc1Nc1ccc([N+](=O)[O-])cc1C(=O)O	-7	-3	0	4	3	11	x	x
C/C(=N\NC(=O)Cn1ccc(C(F)(F)F)n1)c1ccco1	9	1	-6	6	4	8	x	x
CC(C(=O)O)N1C(=O)/C(=C/C=C/c2ccco2)SC1=S (centres undefined)	-6	-6	-22	64*	30*	-1	14	30
NS(=O)(=O)c1ccc(CCNC(=O)c2ccc([N+](=O)[O-])s2)cc1	-1	-1	-1	50*	-3	-16	x	7
CN(C(=O)Nc1ccc(S(=O)(=O)N(C)C)cc1)C1CCCCC1	2	2	3	-6	-2	4	x	x
Cc1[nH]n(-c2ccccc2)c(=O)c1N=Nc1c(O)cc(S(=O)(=O)N(C)C)c2ccccc12	6	-1	54*	47*	75*	-8	89*	71*	Fam108b inh=0
COc1ccccc1/C=C1\SC(=O)N(CCC(=O)NNC(=O)c2ccccc2Cl)C1=O	0	1	2	51*	-8	0	x	4
CCc1ccc(S(=O)(=O)/N=C2\C=C(Nc3ccc(C(=O)O)cc3)C(=O)c3ccccc32)cc1	18	10	30*	94*	58*	69*	74*	91*	Fam108b inh=0
NNC(=S)NCc1ccccc1	0	2	-1	1	2	-6	x	x
Cc1ccc(S(=O)(=O)/N=C2/C=C(Sc3ncn[nH]3)C(=O)c3ccccc32)c(C)c1	31*	1	36*	91*	60*	16*	34*	93*
O=C(O)c1cc(O)c2c(c1)[C@@H]([C@H]1c3cc(C(=O)O)cc(O)c3C(=O)c3c(O[C@@H]4O[C@H](CO)[C@@H](O)[C@H](O)[C@H]4O)cccc31)c1cccc(OC3O[C@H](CO)[C@@H](O)[C@H](O)[C@H]3O)c1C2=O (some centres undefined)	90*	28*	74*	84*	99*	-47	116*	80*
O=C(CSc1cccc2cccnc12)N/N=C/c1cccc(O)c1	2	-1	1	4	-4	-1	x	x
N#Cc1c(N2CCCC(O)C2)nc(N)c2c(N)nc3c(c12)CC(=O)N3C12CC3CC(CC(C3)C1)C2 (centres undefined)	0	-3	11	79*	19*	1	17	88*
O=C(Nc1ccccc1)C1CCN(C(=O)c2ccccc2)CC1	0	0	-6	6	0	2	x	x
CCOC(=O)C1CCN(C(=O)Nc2ccc3nc(-c4ccco4)c(-c4ccco4)nc3c2)CC1	9	-12	11	80*	34*	-3	40*	32	Fam108b inh=0
COc1ccc(-c2csc3nc(-c4ccccc4F)oc(=O)c23)cc1	-7	-6	12	-49	50*	-2	36*	x	Fam108b inh=60*
Cc1cc(C(=O)O)ccc1-n1c(C)ccc1C	-3	1	-18	46*	24*	9	14	20
CCN(CC)c1ccc(N=C2C(=O)Nc3ccccc32)cc1	0	-1	-6	85*	-1	13	x	4
SMILES	LYPLA2 inh	LYPLA1 inh	PME-1 inh	GSTO1 counter	Fam108B inh	PAD4 inh	Fam108b inh conf	GSTO1 inh conf	others
COc1ccc2cc(C=NS(=O)(=O)c3ccc(C)cc3)n(C)c2c1	-5	0	-2	x	x	1	x	x
COc1ccc(C2C(O)C(c3c[nH]c4ccccc34)=NN2C(=O)CCl)cc1 (centres undefined)	6	-4	5	88*	3	8	x	93*
O=C(CCCCl)Nc1c2c(nn1-c1ccccc1)CSC2	4	3	-1	5	-1	3	x	x
O=C(Nc1nc(-c2ccco2)c(-c2ccco2)s1)c1cnccn1	-4	-3	-3	45*	25*	-10	5	10
Oc1ccc(/C=N/Nc2ccnc3cc(Cl)ccc23)cc1O	10	-14	42*	38*	55*	-4	34*	7
Cc1[nH]c(=O)c(Cc2ccccc2)c(O)c1C#N	3	0	0	1	-4	-2	x	x
C/C(=N\NC(=O)c1cc(O)ccc1O)c1cccc(NC(=O)c2cccc(Cl)c2)c1	6	-4	13	56*	10	-9	x	17
C=CCNc1nc(Nc2ccc(OC)cc2)nc(OCC)n1	-1	-3	-1	0	-1	0	x	x
CC1=C(N2CCCCC2)CCC1=O	-1	2	-3	-2	2	1	x	x
O=C(Oc1ccc2c3c(c(=O)oc2c1)CCC3)c1ccco1	-4	-6	3	3	1	2	x	x
Cc1sc(-n2c(C)cc(C=O)c2C)c(C(=O)O)c1C	0	-3	-6	1	-1	4	x	x
N#CC1(c2ccccc2)CCC(=O)N1c1ccccc1 (centres undefined)	-1	3	3	-4	0	-3	x	x
CS(=O)(=O)N1CCC(C(=O)Nc2cccc([N+](=O)[O-])c2)CC1	3	0	-3	10	1	-3	x	x
